# In PubChem BioAssay:
# Unmarked numbers belong to inactive results. Activity calls are given as the source filed them.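 The calls were made as follows, unless noted: active = mean inhibition above 46.5%, the solvent-only control mean plus 3 SD; inactive = the rest.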
# Key:
# [1] = target: Nuclear receptor subfamily 5 group A member 2 (Homo sapiens) (UniProt O00482); test: NR5A2 activity suppression in reporter cells – cell-based, luminescence, confirmation (AID 651613; in the data active = inhibition above about 42%;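 also: HEK293T cells co-transfected with LRH-1 and StAR promoter luciferase reporter; 0% = vehicle wells and 100% = parental cells lacking receptor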); details: cell-based LRH-1 luciferase reporter, inverse agonism; at 3.6 µM; hits give high values
# Chain of Nuclear receptor subfamily 5 group A member 2 (Homo sapiens) (O00482 whole entry, looked up): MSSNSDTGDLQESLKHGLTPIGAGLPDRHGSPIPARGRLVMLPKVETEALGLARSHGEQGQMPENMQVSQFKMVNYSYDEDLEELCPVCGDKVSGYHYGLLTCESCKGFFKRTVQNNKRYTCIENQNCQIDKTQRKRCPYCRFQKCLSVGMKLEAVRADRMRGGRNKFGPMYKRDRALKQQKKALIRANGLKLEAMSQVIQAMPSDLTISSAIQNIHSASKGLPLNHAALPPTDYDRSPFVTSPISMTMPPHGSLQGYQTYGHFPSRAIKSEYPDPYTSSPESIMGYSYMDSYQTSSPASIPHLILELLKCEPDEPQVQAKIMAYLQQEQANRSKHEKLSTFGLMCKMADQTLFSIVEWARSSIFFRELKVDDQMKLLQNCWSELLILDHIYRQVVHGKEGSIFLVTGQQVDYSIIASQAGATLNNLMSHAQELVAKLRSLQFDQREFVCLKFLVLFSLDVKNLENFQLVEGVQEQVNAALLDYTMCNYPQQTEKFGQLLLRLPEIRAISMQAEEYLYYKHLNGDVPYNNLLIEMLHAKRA
# [2] = target: Steroidogenic factor 1 (Homo sapiens) (UniProt Q13285); test: inverse agonism at SF1 nuclear receptor – cell-based, luminescence, high throughput, counter-screen for LRH-1 inverse agonist project (AID 651614; in the data active = inhibition above about 44%;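 also: cells cotransfected with StAR promoter reporter and SF1 expression vector; 0% = vehicle on cells with receptor and 100% = vehicle on cells lacking receptor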); details: cell-based SF1 luciferase reporter, at 3.6 µM, hits give high values
# Chain of Steroidogenic factor 1 (Homo sapiens) (Q13285 whole entry, looked up): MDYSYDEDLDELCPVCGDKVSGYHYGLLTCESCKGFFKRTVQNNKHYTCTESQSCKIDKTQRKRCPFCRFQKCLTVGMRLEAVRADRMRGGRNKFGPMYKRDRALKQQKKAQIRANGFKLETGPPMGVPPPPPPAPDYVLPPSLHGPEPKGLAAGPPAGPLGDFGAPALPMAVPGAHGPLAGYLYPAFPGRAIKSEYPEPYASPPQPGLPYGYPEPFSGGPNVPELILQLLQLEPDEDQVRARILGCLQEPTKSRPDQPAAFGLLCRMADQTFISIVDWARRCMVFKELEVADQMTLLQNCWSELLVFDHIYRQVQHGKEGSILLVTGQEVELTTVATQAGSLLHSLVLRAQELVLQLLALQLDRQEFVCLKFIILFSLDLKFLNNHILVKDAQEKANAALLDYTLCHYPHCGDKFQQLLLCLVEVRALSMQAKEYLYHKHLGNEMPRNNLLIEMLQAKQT
# [3] = StAR promoter reporter inhibitors, counter-screen for LRH-1 inverse agonist project, cell-based, luminescence, high throughput (AID 651611; in the data active = inhibition above about 28%); details: StAR promoter luciferase reporter counterscreen, at 3.6 µM, hits give high values
# [4] = compounds suppressing VP16-driven luciferase signal – cell-based, luminescence, high throughput, counter-screen for LRH-1 inverse agonist project (AID 651615; in the data active = inhibition above about 33%); details: Gal4-VP16 luciferase reporter cells, at 3.6 µM, hits give high values
# [5] = system: transactivating tegument protein VP16 (Human herpesvirus 1); test: compounds suppressing VP16-driven luciferase signal – cell-based, luminescence, single concentration, counter-screen for SRC2 inhibitor project (AID 652007; in the data active = inhibition above about 36%); details: cell-based VP16 transactivation luciferase reporter, at 8.9 µM, hits give high values
# [6] = target: Nuclear receptor coactivator 2 (Homo sapiens) (UniProt Q15596); test: inhibition of GAL4-SRC2 driven luciferase expression – cell-based, luminescence, HEK293, triplicate, confirmation (AID 652008); details: HEK293 GAL4-SRC2 luciferase reporter, at 8.9 µM, hits give high values;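 also: 0% = DMSO-treated cells and 100% = Gossypol at 36 µM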
# Chain of Nuclear receptor coactivator 2 (Homo sapiens) (Q15596 whole entry, looked up, the tested form may be a part): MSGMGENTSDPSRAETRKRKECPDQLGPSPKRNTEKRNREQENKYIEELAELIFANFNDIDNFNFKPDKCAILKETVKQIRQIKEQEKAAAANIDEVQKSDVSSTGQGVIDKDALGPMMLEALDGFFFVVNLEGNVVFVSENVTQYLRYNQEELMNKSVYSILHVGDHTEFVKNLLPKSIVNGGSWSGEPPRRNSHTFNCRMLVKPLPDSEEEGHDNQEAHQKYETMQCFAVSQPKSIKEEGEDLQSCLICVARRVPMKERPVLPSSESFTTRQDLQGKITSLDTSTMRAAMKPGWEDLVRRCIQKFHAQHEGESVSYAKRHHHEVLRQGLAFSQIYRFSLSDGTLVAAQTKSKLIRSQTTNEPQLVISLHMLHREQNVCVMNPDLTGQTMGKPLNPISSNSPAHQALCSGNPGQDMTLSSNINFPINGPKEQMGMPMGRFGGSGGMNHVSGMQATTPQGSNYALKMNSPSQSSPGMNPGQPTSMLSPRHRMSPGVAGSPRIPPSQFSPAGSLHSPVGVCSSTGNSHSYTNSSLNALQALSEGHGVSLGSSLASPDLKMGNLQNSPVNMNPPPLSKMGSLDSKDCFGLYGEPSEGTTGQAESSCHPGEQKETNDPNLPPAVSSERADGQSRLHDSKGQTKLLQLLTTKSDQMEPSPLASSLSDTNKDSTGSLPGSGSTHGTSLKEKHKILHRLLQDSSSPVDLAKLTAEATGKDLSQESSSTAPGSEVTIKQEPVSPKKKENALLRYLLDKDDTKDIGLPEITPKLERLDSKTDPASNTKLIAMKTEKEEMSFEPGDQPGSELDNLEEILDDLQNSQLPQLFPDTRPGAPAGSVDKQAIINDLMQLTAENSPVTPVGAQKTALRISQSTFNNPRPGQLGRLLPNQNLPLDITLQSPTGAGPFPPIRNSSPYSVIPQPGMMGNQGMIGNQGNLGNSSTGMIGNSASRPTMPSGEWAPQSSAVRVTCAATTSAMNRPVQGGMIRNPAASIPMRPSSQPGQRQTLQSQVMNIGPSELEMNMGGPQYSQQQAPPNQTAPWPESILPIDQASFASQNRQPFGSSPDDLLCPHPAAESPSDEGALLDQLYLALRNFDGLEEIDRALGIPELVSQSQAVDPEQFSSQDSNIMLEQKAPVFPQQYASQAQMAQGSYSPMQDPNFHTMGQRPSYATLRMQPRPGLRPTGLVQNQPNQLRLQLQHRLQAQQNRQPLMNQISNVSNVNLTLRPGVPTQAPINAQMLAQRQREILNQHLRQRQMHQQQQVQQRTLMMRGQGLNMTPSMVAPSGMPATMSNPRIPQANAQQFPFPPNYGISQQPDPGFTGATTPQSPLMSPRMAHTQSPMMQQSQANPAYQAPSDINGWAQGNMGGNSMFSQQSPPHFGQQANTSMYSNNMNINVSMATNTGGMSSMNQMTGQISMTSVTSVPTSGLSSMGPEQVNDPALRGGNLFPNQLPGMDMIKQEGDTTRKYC
compound,measurement,setting,value
COC(=O)c1ccc(OCC2c3cc(OC)c(OC)cc3CCN2C(=O)c2ccco2)cc1 (stereo not drawn),inhibition,[1],52.8% (active)
same,inhibition,[2],53% (active)
Cc1cccc(/C=C(\c2nc3ccccc3[nH]2)S(=O)(=O)c2ccccc2)c1,inhibition,[3],43.2% (active)
same,inhibition,[1],35.1%
same,inhibition,[2],48.8% (active)
same,inhibition,[4],54.1% (active)
same,inhibition,[5],10.3%
same,inhibition,[6],50.5% (active)
CC(=O)Nc1ccc(NC(=O)CSc2nnc(-c3ccco3)n2Cc2ccco2)cc1,inhibition,[1],58.2% (active)
same,inhibition,[2],59.9% (active)
CCN(CC)S(=O)(=O)c1ccc(/C=C/C(=O)OCC(=O)NCc2ccc3c(c2)OCO3)cc1,inhibition,[5],-0.7%
same,inhibition,[6],-11.1%
COC(=O)c1cc(=O)n(-c2ccccc2)c(=Nc2ccccc2)s1,inhibition,[5],8.44%
same,inhibition,[6],24.4%
O=C(CCc1nnc(C2CCCCC2)o1)N1CCC(Oc2cccnc2)CC1,inhibition,[5],1.02%
same,inhibition,[6],4.42%
CN(Cc1ccc(Cl)s1)C(=O)CCl,inhibition,[5],14.2%
same,inhibition,[6],22%
COc1cc(NC(=O)COC(=O)c2[nH]c(C)c(C(C)=O)c2C)cc(OC)c1,inhibition,[5],9.16%
same,inhibition,[6],15.2%
CC1=CC(C)(C)Nc2ccc(OC(=O)c3ccco3)cc21,inhibition,[5],-20.4%
same,inhibition,[6],31.6%
O=[N+]([O-])c1cc(C(F)(F)F)ccc1NCCCCNS(=O)(=O)c1ccc(Cl)cc1,inhibition,[5],3.03%
same,inhibition,[6],43.3%
O=C(c1c[nH]c2ccccc12)C(Cl)c1ccccc1 (stereo not drawn),inhibition,[5],27.7%
same,inhibition,[6],33.8%
c1c2c(cc3sc(N4CCCCC4)nc13)OCCO2,inhibition,[5],-48.9%
same,inhibition,[6],7.6%
Cn1nnnc1Sc1ncnc2scc(-c3ccc(C(F)(F)F)cc3)c12,inhibition,[5],35.2%
same,inhibition,[6],44.4%
O=S(=O)(c1ccc(Cl)cc1)c1snnc1-c1ccccc1,inhibition,[5],31.6%
same,inhibition,[6],76.7% (active)
c1ccc(-n2cnc3ccccc32)cc1,inhibition,[5],-25.6%
same,inhibition,[6],5.17%
COCCN(C(=O)CC1C(=O)NCCN1Cc1ccc(-c2ccccc2)cc1)C(C)C (stereo not drawn),inhibition,[5],-1.75%
same,inhibition,[6],-6.54%
O=c1c2ccccc2sn1-c1ccccc1,inhibition,[5],-5.09%
same,inhibition,[6],-17.8%
Cc1cc(=O)n2c3c(c4c(cc13)c(CN(C)C)cc(=O)n4C)OC2,inhibition,[5],2.33%
same,inhibition,[6],-129%
Cc1ccc(NC(=O)CSc2ncnc3ccccc23)cc1S(=O)(=O)N1CCCCCC1,inhibition,[5],12.7%
same,inhibition,[6],20.7%
CCn1c(C2CCN(S(=O)(=O)c3ccc(OC)cc3)CC2)n[nH]c1=S,inhibition,[5],-1.12%
same,inhibition,[6],-16.9%
O=C(c1cc2sccc2n1Cc1ccc(F)cc1)N1CCN(c2nc3ccccc3s2)CC1,inhibition,[5],6.21%
same,inhibition,[6],36.9%
Cc1nc([N+](=O)[O-])c(Br)n1Cc1ccc(Cl)c(Cl)c1,inhibition,[5],10.6%
same,inhibition,[6],43.9%
CS(=O)(=O)N1CCC(C(=O)NCc2ccccc2)CC1,inhibition,[5],-4.73%
same,inhibition,[6],-13.2%
N#Cc1ccccc1COc1ccc(/C=C/C(=O)O)cc1,inhibition,[5],57.9% (active)
same,inhibition,[6],76.8% (active)
N#Cc1c([N+](=O)[O-])cc([N+](=O)[O-])cc1S(=O)(=O)Cc1ccccc1,inhibition,[5],96.4% (active)
same,inhibition,[6],98.5% (active)
O=C(Nc1ccc2oc(=O)c(C(=O)O)cc2c1)Oc1ccccc1,inhibition,[5],-3.08%
same,inhibition,[6],9.66%
COC(=O)[C@]12C[C@H](CC(=O)N3CCCC3)C(=O)N(CCC3=CCCCC3)C1=C[C@H](C(C)C)O[C@@H]2C1CC1,inhibition,[5],-0.66%
same,inhibition,[6],-19.4%
CC(C(=O)NC(C)(C)C)N(C(=O)CS(=O)CC(=O)Nc1ccc(F)cc1)c1ccccc1F (stereo not drawn),inhibition,[5],2.18%
same,inhibition,[6],-14.3%
CCc1ccc(/C=C2\SC(=S)N(CCCC(=O)Nc3cc(C)on3)C2=O)cc1,inhibition,[5],28.9%
same,inhibition,[6],73.4% (active)
CCN(CC(=O)Nc1cc(Cl)ccc1C)C(=O)C1CCN(c2ncnc3sc(C)c(C)c23)CC1,inhibition,[5],8.26%
same,inhibition,[6],20.7%
COc1cccc(NC(=O)c2cc(Cl)nnc2Cl)c1,inhibition,[5],23.6%
same,inhibition,[6],44%
COc1ccc(CN2CCC(C(=O)Nc3ccc(Oc4ccccc4)nc3)CC2)cc1F,inhibition,[5],16.9%
same,inhibition,[6],28.5%
